Data: PubChem BioAssay (NCATS)
Results filed as inconclusive are left out. Calls of active or inactive are those of the source. Calls come from the whole dose curve; as a rule, active = well fitted inhibition curve with a large enough effect; inconclusive = small, poorly fitted or top-dose-only effect; inactive = flat fitted curve, though single readings scatter.

Assays:
[1] = tested on: CRL-7250; assay: Cytotoxic Profiling of Annotated Libraries Using Quantitative High-Throughput Screening (AID 1296008); settings: Five cell lines viability, CellTiter-Glo ATP luminescence, 48-72 h; max response: hits give low values
Outline: (§1)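 Compounds were pin-transferred onto cells and incubated 48 or 72 hr at 37 degree Celsius, 95% humidity. CellTiter-Glo was added, plates sat 10 min at room temperature, then ATP-coupled luminescence was imaged as the viability read-out.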

[2] = tested on: HEK293; assay: as above; settings: Five cell lines viability, CellTiter-Glo ATP luminescence, 48-72 h; max response: hits give low values
Outline: as §1

[3] = tested on: HaCat; assay: as above; settings: Five cell lines viability, CellTiter-Glo ATP luminescence, 48-72 h; max response: hits give low values
Outline: as §1

[4] = tested on: NIH3T3; assay: as above; settings: Five cell lines viability, CellTiter-Glo ATP luminescence, 48-72 h; max response: hits give low values
Outline: as §1

[5] = tested on: HACAT; assay: qHTS assay to identify novel small-molecules to repurpose for Merkel cell carcinoma treatment (AID 1296009); settings: MCC and control cell lines, CellTiter-Glo viability, 72 h; at 44.8 µM (top of the series) unless noted
Outline: (§2)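 Cells exposed to NPC (8-point) and MIPE (11-point) compound dilutions for 72 hr at 37 degree celsius; viability read by CellTiter-Glo luminescence, normalized to no-cell and DMSO in-plate controls.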

[6] = tested on: MCC-13; assay: as above; settings: MCC and control cell lines, CellTiter-Glo viability, 72 h; series mostly up to 46 µM
Outline: as §2

[7] = tested on: MCC-26; assay: as above; settings: MCC and control cell lines, CellTiter-Glo viability, 72 h; series mostly up to 46 µM
Outline: as §2

[8] = tested on: HEK293T; assay: as above; settings: MCC and control cell lines, CellTiter-Glo viability, 72 h; at 44.8 µM (top of the series) unless noted
Outline: as §2
% is set by controls: 0 for no effect and ±100 for the full control effect.
Note: nearly all actives have a fitted effect of over 60% in size.

CCN(CC)CC(=O)Nc1c(C)cccc1C(=O)OC
inactive: max response [1] 1.74% | max response [2] 2.01% | outcome [3] | max response [4] 1.11% | outcome [5] | Potency [6] | Potency [7]

O=C(O)[C@@H](O)[C@H](O)[C@H](O)[C@@H](O)C(=O)O
inactive: max response [1] -8.84% | max response [2] 3.38% | outcome [3] | max response [4] -2.02% | outcome [5] | Potency [6] | Potency [7]

CCN1CCN(C(=O)N[C@@H](C(=O)N[C@@H]2C(=O)N3[C@@H]2SC(C)(C)[C@H]3C(=O)O)c2ccccc2)C(=O)C1=O
inactive: outcome [1] | max response [2] -1.44% | outcome [3] | max response [4] 2.03% | outcome [5] | Potency [6] | Potency [7]

CCCCN(CCN(CCCC)C(=O)N1CCOCC1)C(=O)N1CCOCC1
inactive: max response [1] -1.09% | max response [2] -9.35% | outcome [3] | max response [4] -9.41% | outcome [5] | Potency [6] | Potency [7]

CN(C)CCN(Cc1ccsc1)c1ccccn1
inactive: max response [1] -0.513% | max response [2] -3.25% | outcome [3] | outcome [4] | outcome [5] | Potency [6] | Potency [7]

C1N2CN3CN1CN(C2)C3
inactive: outcome [1] | outcome [2] | max response [3] -1.63% | max response [4] -2.39% | outcome [8] | Potency [6] | Potency [7]

CCOCCn1c(C2CCN(CCc3ccc(C(C)(C)C(=O)O)cc3)CC2)nc2ccccc21
inactive: max response [1] -0.215% | max response [2] -1.51% | outcome [3] | max response [4] -0.532% | outcome [5] | Potency [6] | Potency [7]

NCC[C@H](O)C(=O)N[C@@H]1C[C@H](N)[C@@H](O[C@H]2O[C@H](CN)[C@@H](O)[C@H](O)[C@@H]2O)[C@H](O)[C@@H]1O[C@H]1O[C@H](CO)[C@@H](O)[C@H](N)[C@@H]1O
inactive: max response [1] -2.25% | max response [2] -4.69% | outcome [3] | max response [4] -2.83% | outcome [5] inactive [at 0.588 µM] | activity change, negative = cytotoxicity [6] 1.29% [at 0.597 µM] | activity change, negative = cytotoxicity [7] 13.8% [at 0.597 µM]

NS(=O)(=O)c1cc(C(=O)NN2C[C@H]3[C@H]4CCC(C4)[C@H]3C2)ccc1Cl
inactive: outcome [1] | max response [2] 4.38% | outcome [3] | outcome [4] | outcome [5] | Potency [6] | Potency [7]

CCCCCCCC(=O)[O-].CCCCCCCC(=O)[O-].[Zn+2]
inactive: max response [1] -4.35% | max response [2] -2.75% | outcome [3] | max response [4] 4.51% | outcome [5] | Potency [6] | Potency [7]

CN(C)CCCOC1(Cc2ccccc2)CCCCCC1
inactive: outcome [1] | outcome [2] | max response [3] -13.3% | max response [4] 0.545% | outcome [8] | Potency [6]

CCCc1ncc(C(=O)O)s1
inactive: max response [1] -9.12% | max response [2] 4.41% | outcome [3] | outcome [4] | outcome [5] | Potency [6] | Potency [7]

CN1CC(=O)N2[C@H](c3ccc4c(c3)OCO4)c3[nH]c4ccccc4c3C[C@@H]2C1=O
inactive: max response [1] 3.82% | max response [2] -4.29% | outcome [3] | max response [4] 3.47% | outcome [5] | Potency [6] | Potency [7]

CCOC(=O)C(=O)CCc1ccccc1
inactive: max response [1] -13.2% | max response [2] 4.19% | outcome [3] | max response [4] -3.41% | outcome [5] | Potency [7]

O=C(O)C(=O)Nc1cccc(-c2nn[nH]n2)c1
inactive: max response [1] -0.0138% | outcome [2] | max response [3] -5.35% | outcome [4] | outcome [8] | Potency [6] | Potency [7]

CCCCOCCOC(=O)c1cccnc1
inactive: outcome [1] | outcome [2] | max response [3] -21.3% | max response [4] -2.28% | outcome [8] | Potency [6] | Potency [7]

O=C1CC2(CCCC2)CC(=O)N1CCNCC1COc2ccccc2O1 (configuration not stated)
inactive: max response [1] -5.57% | outcome [2] | max response [3] -0.105% | max response [4] -7.46% | outcome [8] | Potency [6] | Potency [7]

CC(=O)O[C@H]1CC[C@@]2(C)C(=CC[C@@H]3[C@@H]2CC[C@]2(C)C(C(C)=O)=CC[C@@H]32)C1
inactive: max response [1] -17.3% | max response [2] -0.38% | max response [3] -12.2% | max response [4] -1.15% | Potency [6]

CCCCCC1Nc2cc(C(F)(F)F)c(S(N)(=O)=O)cc2S(=O)(=O)N1 (configuration not stated)
inactive: max response [1] -8.64% | max response [2] -4.59% | max response [3] -13.3% | outcome [4] | Potency [6] | Potency [7]

CCCCN(CCCC)C(C(N)=O)c1ccc(OC)cc1 (configuration not stated)
inactive: outcome [1] | max response [2] -5.09% | max response [3] 2.19% | outcome [4] | Potency [6]

O=C(CO)[C@@H](O)[C@H](O)[C@@H](O)CO
inactive: outcome [1] | outcome [2] | max response [3] 3.88% | outcome [4] | outcome [8] | Potency [6] | Potency [7]

Cc1c(F)cc2c(=O)c(C(=O)O)cn3c2c1CCC3C (configuration not stated)
inactive: max response [1] -2.94% | outcome [2] | max response [3] -5.41% | max response [4] -8.9% | outcome [8] | Potency [6] | Potency [7]
